# Source: the supplement of paper PMC10981050
# Where “and” joins values, the source holds several entries; their conditions need not be identical. Equal entries are not always repeated. Structures can show the parent of a compound that is named as a salt.
# Columns and labels:
# Assay in all cases: cell viability relative to vehicle control; higher = less cytotoxic
# Settings in all cases: 10 µM
# [1] = test system: K562
# Outline: (§1)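 Four leukaemia lines, as CRISPR-edited mutant clones and isogenic wild-type clones, were tested against Selleck bioactive, kinase and epigenetic probe libraries after removal of identity-inconsistent compounds. Cells were exposed to a single 10 µM dose for 48 h, and CellTiter-Glo luminescence was then read. Viability was calculated relative to the on-plate vehicle control.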
# [2] = test system: MARIMO
# Outline: as §1
# [3] = test system: MOLM14
# Outline: as §1
# [4] = test system: OCI-AML2
# Outline: as §1
SMILES,cell viability ([1]; SRSF2 genotype: SRSF2 P95H/wt),cell viability ([1]; SRSF2 genotype: SRSF2 wt/wt) [%],cell viability ([2]; SRSF2 genotype: SRSF2 P95H/wt) [%],cell viability ([2]; SRSF2 genotype: SRSF2 wt/wt) [%],cell viability ([3]; SRSF2 genotype: SRSF2 P95H/wt) [%],cell viability ([3]; SRSF2 genotype: SRSF2 wt/wt) [%],cell viability ([4]; SRSF2 genotype: P95H/wt) [%],cell viability ([4]; SRSF2 genotype: wt/wt) [%]
C=C1C[C@@H]2[C@H](CC[C@]3(C)C(=O)CC[C@@H]23)[C@@]2(C)C=CC(=O)C=C12 [Exemestane],93.7% and 96.7%,100,82.8,92.6,80.3,94.3,90.2,91.2
Cc1cc(SCc2sc(-c3ccc(C(F)(F)F)c(F)c3)nc2C)ccc1OCC(=O)O,100% and 101%,105,106,112,99.7,103,95.9,101
N[C@@H]1C[C@H]1c1ccccc1 [Tranylcypromine (2-PCPA) HCl],109% and 112%,115,98,107,97.7,97.5,94.1,85
Nc1ncnc2c1ccn2[C@@H]1O[C@H](CO)[C@@H](O)[C@H]1O [Tubercidin],4.16% and 3.19%,3.9,1.78,1.63,0.87,1.22,0.61,0.99
CC(C)C1=CC(=O)[C@@](C)(C2[C@H](O)C[C@@]3(C)[C@@H]4CC=C5[C@@H](CC[C@@H](OC6OCC(O)C(O)C6OC6OC(C)C(O)C(O)C6O)C5(C)C)[C@]4(C)C(=O)C[C@]23C)O1 (stereo partly drawn) [Picfeltarraenin IA],95.9% and 96.6%,89.6,92.2,92.5,89.7,93.2,94.3,101
CC1=C[C@H]2Cc3[nH]c(=O)ccc3[C@]3(C1)NCCC[C@H]23 [Huperzine B],110% and 97%,113,109,103,113,108,105,94.8
OC(CNc1ccccc1)Cn1c2ccc(Br)cc2c2cc(Br)ccc21 (stereo not drawn),74.2% and 72.5%,66.2,85.1,98.2,87.2,58.1,52.3,83.5
COC(=O)Nc1nc2ccccc2[nH]1 [Carbendazim],35% and 44.4%,51.9,36.2,31.8,58.5,49,60.5,52.2
CCN1C[C@]2(COC)CC[C@H](OC)[C@]34C1[C@H]([C@H](OC)[C@H]23)[C@@]1(OC(C)=O)C[C@H](OC)[C@@]2(O)C[C@@H]4[C@@H]1[C@H]2OC(=O)c1ccc(OC)cc1 [Crassicauline A],93.2% and 89.8%,87.5,84.4,93.3,91.8,90.6,87.7,100
NCC(CC(=O)O)c1ccccc1 (stereo not drawn) [Phenibut],105% and 102%,102,102,109,108,104,96.7,116
CN1CC=C(c2ccccc2)CC1 [MPTP hydrochloride],100% and 99.7%,102,107,111,103,105,92.5,108
Cc1sc2c(c1C)C(c1ccc(Cl)cc1)=N[C@@H](CC(=O)Nc1ccc(O)cc1)c1nnc(C)n1-2,60.9% and 68.8%,71.9,27.3,35.8,18,14.1,17.7,32.3
C[C@]12CCC(=O)C(O)=C1CC[C@@H]1[C@@H]2CC[C@]2(C)C(=O)CC[C@@H]12 [Formestane],96.6% and 94.4%,102,93.2,107,107,103,104,112
CCN1CC2(OC(=O)c3ccccc3NC(C)=O)CCC(OC)C34C1C(CC23)C1(O)CC(OC)C2CC4C1(O)C2OC (stereo not drawn) [Lappaconitine],99.3% and 109%,100,108,103,103,105,111,91.9
CNCC(O)c1ccc(O)cc1 (stereo not drawn) [Synephrine (Oxedrine)],106% and 102%,94.5,103,98.5,97.4,101,98.4,106
CCC(=O)O[C@H]1CC[C@H]2[C@@H]3CC[C@H]4CC(=O)[C@H](C)C[C@]4(C)[C@H]3CC[C@]12C [Drostanolone Propionate],85.6% and 88.6%,79.2,72.7,44.8,77.4,83.8,63.7,57.3
COc1ccc(C=O)cc1 [p-Anisaldehyde],107% and 99.7%,111,103,103,105,104,97.2,117
CC(NC(C)(C)C)C(=O)c1cccc(Cl)c1 (stereo not drawn) [Amfebutamone (Bupropion) HCl],86.7% and 90.3%,95.6,87.9,94.1,95.1,95.6,93.1,90.5
CCC1(c2cccc(O)c2)CCCCN(C)C1 (stereo not drawn) [Meptazinol HCl],96.2% and 101%,100,91,93.7,103,98.1,96.4,92.4
C=C1[C@H]2C[C@@]3([C@@H]1O)[C@@H](CC2=O)[C@]12[C@@H]4C[C@H]3[C@H]1N(CC)C[C@]4(C)CC[C@@H]2O [Songorine],96.8% and 99.6%,101,98,98.8,102,98.4,103,103
CN(C)[C@@H]1C(=O)C(C(N)=O)=C(O)[C@@]2(O)C(=O)C3=C(O)c4c(O)cccc4[C@@](C)(O)[C@H]3[C@H](O)[C@@H]12 [Oxytetracycline (Terramycin)],86.7% and 82.8%,85.9,90.8,87.4,87.5,88.3,84.5,90

SMILES,cell viability ([1]; SRSF2 genotype: SRSF2 P95H/wt),cell viability ([1]; SRSF2 genotype: SRSF2 wt/wt) [%],cell viability ([2]; SRSF2 genotype: SRSF2 P95H/wt) [%],cell viability ([2]; SRSF2 genotype: SRSF2 wt/wt) [%],cell viability ([3]; SRSF2 genotype: SRSF2 P95H/wt) [%],cell viability ([3]; SRSF2 genotype: SRSF2 wt/wt) [%],cell viability ([4]; SRSF2 genotype: P95H/wt) [%],cell viability ([4]; SRSF2 genotype: wt/wt) [%]
O=C(O)CNC(=O)C1C(=O)N(C2CCCCC2)C(=O)N(C2CCCCC2)C1=O,93.8% and 88.7%,83.9,86.5,101,83.8,94.1,98.8,98.5
O=P1(NCCCl)OCCCN1CCCl (stereo not drawn) [Ifosfamide],98.8% and 105%,104,105,100,104,101,111,98
CC(C)N(CCC(C(N)=O)(c1ccccc1)c1ccccn1)C(C)C (stereo not drawn) [disopyramide phosphate],98.9% and 108%,106,104,109,104,104,107,96.2
CCCCC(C#N)(Cn1cncn1)c1ccc(Cl)cc1 (stereo not drawn) [Myclobutanil],105% and 99.5%,100,97,109,93.9,108,92.3,98.1
NC(=O)CN1CC(c2ccccc2)CC1=O (stereo not drawn) [Phenylpiracetam],94.8% and 94.3%,97.6,102,96.9,99.8,98.1,101,103
O=C1CC[C@@]2(O)[C@H]3Cc4ccc(O)c5c4[C@@]2(CCN3CC2CC2)[C@H]1O5 [Naltrexone HCl],98.5% and 105%,97.7,98.8,103,99.9,103,106,99.8
CNCC(=O)c1ccc(O)c(O)c1 [Adrenalone HCl],97.4% and 92.4%,98.3,91.8,92.3,88.6,94,90.5,97.5
COC1=C[C@@H]2[C@@H]3Cc4ccc(OC)c(O)c4[C@]2(CCN3C)CC1=O [Sinomenine hydrochloride],104% and 105%,97.9,102,101,98.5,101,103,109
O=C(CC1NCCCC1O)Cn1cnc2cc(Br)c(Cl)cc2c1=O (stereo not drawn) [Halofuginone],6.09% and 15.2%,11,8.89,3.03,0.77,0.52,0.78,5.46
CCOC(=O)Nc1ccc(NCc2ccc(F)cc2)cc1N [Retigabine 2HCl],94.1% and 97.3%,97.4,91.6,103,105,102,96.5,102
C[C@](O)(COc1ccc(C#N)cc1)C(=O)Nc1ccc(C#N)c(C(F)(F)F)c1,90.6% and 94.9%,97.9,98.7,94.2,94,96.7,99.4,93.4
Cn1cc(C2=C(c3cn(C4CCN(Cc5ccccn5)CC4)c4ccccc34)C(=O)NC2=O)c2ccccc21,91.5% and 86.9%,91.3,93,101,76.9,91.3,110,111
C[C@H]1CC[C@@H]2N(C1)C[C@H]1[C@@H]3C[C@H]4[C@@H](C[C@H](O)[C@H]5C[C@@H](O)CC[C@@]54C)[C@@H]3CC[C@@H]1[C@]2(C)O [Peimine],110% and 102%,95.8,97.3,104,104,98.6,99.6,106
CN(C)[C@@H]1C(=O)C(C(N)=O)=C(O)[C@@]2(O)C(=O)C3=C(O)c4c(O)ccc(Cl)c4[C@@](C)(O)[C@H]3C[C@@H]12 [Chlortetracycline HCl],106% and 108%,107,105,108,105,105,102,103
C[C@]12CC[C@H](O)C[C@@]1(O)CC[C@@H]1[C@@H]2CC[C@]2(C)[C@@H](C3=CC(=O)OC3)CC[C@]12O [Periplogenin],8.32% and 13%,12.9,14.3,11.9,7.26,1.77,4.72,8.91
CC[C@@]1(O)C(=O)OCc2c1cc1n(c2=O)Cc2cc3ccccc3nc2-1 [Camptothecin],27.3% and 26.7%,21.8,5.71,3.67,3.1,1.35,3.26,3.91
COC(=O)C[C@](O)(CCC(C)(C)O)C(=O)O[C@@H]1C(OC)=C[C@]23CCCN2CCc2cc4c(cc2[C@H]13)OCO4 [Harringtonine],12.3% and 17.8%,20.6,8.47,4.47,2.72,1,5.78,10.9
CCO[C@H]1O[C@@H]2O[C@@]3(C)CC[C@H]4[C@H](C)CC[C@@H]([C@H]1C)[C@@]24OO3 [Arteether],68.2% and 63.3%,69,62.3,64.4,69.8,45.7,55.5,52.5
COC1CC(OC2CCC3(C)C(CCC45OC46CCC(C(C)=O)C6(C)C(OC(C)=O)C(OC(=O)c4ccccc4)C35)C2)OC(C)C1OC1OC(C)C(O)C(OC)C1O (stereo not drawn) [Tenacissoside I],92.5% and 93.1%,93.8,88.2,100,91.9,92.5,95,106
CC[C@@H]1CN2CC[C@@]3(C(=O)Nc4ccccc43)[C@@H]2C[C@@H]1/C(=C\OC)C(=O)OC [Corynoxine],95.5% and 98.3%,97.9,75.2,69.5,77.1,82.5,92.9,79.2
